Source: PubChem (NMMLSC)
Sampled rows, rich in hits. Any-hit rate of the full collection: about 0.93%.
CIT2 TOR yeast: yeast TOR pathway CIT2-GFP modulation | S. cerevisiae CIT2-GFP strain, flow cytometry, 3 h; 100 means same as DMSO wells | GFP response vs DMSO, % at 10 µM | 320,000 compounds, 0.065% hits;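 active means GFP response relative to DMSO above a set limit, near the screen mean plus 3 SD, cut at about 150% in these data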;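 further: ratio of well median GFP fluorescence to mean of DMSO wells on the plate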
AGP1-GFP MLPCN: alters AGP1-GFP fluorescence in TOR pathway yeast screen | S. cerevisiae AGP1-GFP multiplex flow cytometry, 3 h; GFP as percent of DMSO wells | GFP response vs DMSO, % at 10 µM | 320,000 compounds, 0.02% hits | AID 2066;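 active means GFP response relative to DMSO above a set limit, near screen average plus 3 SD, cut at about 150% in these data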;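 further: median GFP channel fluorescence of the gated AGP1 strain per well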
RPL19A TOR yeast: modulators of TOR pathway RPL19A-GFP in S. cerevisiae | S. cerevisiae RPL19A-GFP strain, flow cytometry, 3 h; stronger effect = lower value | percent response vs DMSO, % at 10 µM | 330,000 compounds, 0.3% hits | AID 2025;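 active means percent response vs DMSO below 50%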;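 further: median channel GFP fluorescence of the barcoded RPL19A-GFP strain; ratio of sample median GFP to plate DMSO average so 100% = DMSO; lower means less RPL19A-GFP as with rapamycin TOR inhibition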
MEP2 TOR yeast: modulators of TOR pathway MEP2-GFP in S. cerevisiae; GFP response vs DMSO, % at 10 µM; S. cerevisiae MEP2-GFP strain, flow cytometry GFP, 3 h; 100% = DMSO control level; AID 2016; 330,000 compounds, 0.51% hits;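 active means GFP response versus DMSO above a set limit, roughly screen mean plus 3 SD, cut at about 180% in these data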;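 further: median GFP fluorescence of the barcode-gated MEP2-GFP cells per well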
LAP4-GFP MLPCN: modulators of TOR pathway LAP4-GFP in S. cerevisiae | 320,000 compounds, 0.34% hits | GFP response vs DMSO, % at 10 µM | S. cerevisiae LAP4-GFP multiplex, flow cytometry GFP, 3 h; median GFP as percent of DMSO wells;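 active means GFP response vs DMSO above a set limit, about the screen mean plus 3 SD, cut at about 150% in these data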
LAP4 cherry2: reconfirmed LAP4-GFP TOR pathway modulator in yeast | 590 compounds, 20% hits | shares compounds with LAP4-GFP MLPCN | GFP response vs DMSO, % at 10 µM | S. cerevisiae LAP4-GFP strain, flow cytometry GFP, 3 h;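 active means GFP signal as percent of the solvent control above about 150%, meaning raised reporter expression, limit read from the data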;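 further: ratio of well median GFP fluorescence to plate DMSO mean so 100% = DMSO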
MEP2-GFP pick2: yeast MEP2-GFP modulation, second cherry pick; shares compounds with LAP4-GFP MLPCN; S. cerevisiae MEP2-GFP strain, flow cytometry GFP, 3 h; GFP response vs DMSO, % at 10 µM; 590 compounds, 10% hits;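 active means GFP signal above 150% of the solvent control wells, that is a rise of more than half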;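 further: median channel GFP fluorescence of all gated yeast cells per well; ratio of median GFP to plate DMSO average so 100% = DMSO level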
RPL19A GFP CP2: yeast RPL19A-GFP TOR reporter modulation, second cherry pick. GFP response vs DMSO, % at 10 µM. S. cerevisiae RPL19A-GFP strain, flow cytometry GFP, 3 h; stronger effect = lower value; 100% means same as DMSO wells. 590 compounds, 3% hits. shares compounds with LAP4-GFP MLPCN;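 active means under 65% GFP response relative to DMSO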;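 further: median GFP channel fluorescence per well over the all cells gate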
CIT2 GFP CP2: second confirmation of modulators of TOR reporter CIT2-GFP in yeast | 590 compounds, 8% hits | AID 2624 | GFP response vs DMSO, % at 10 µM | shares compounds with LAP4-GFP MLPCN | S. cerevisiae CIT2-GFP strain, flow cytometry GFP, 3 h; DMSO control wells read 100%;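 active means GFP response vs DMSO above about 150%, limit read from the data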;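 further: median green fluorescence per well over all gated yeast cells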
AGP1 GFP CP2: yeast AGP1-GFP TOR reporter modulation, second cherry pick. shares compounds with LAP4-GFP MLPCN. S. cerevisiae AGP1-GFP strain, flow cytometry GFP, 3 h. percent response vs DMSO, % at 10 µM. 590 tested, under 10 active. AID 2643;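 active means over 150 percent of DMSO response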;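 further: median GFP channel fluorescence over all cells without mother daughter split; sample median GFP divided by mean DMSO control so 100% equals DMSO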
s288c autofluor: compound is autofluorescent in yeast s288c cells; AID 2757; fluorescence change (kMESF span) at 33 µM; 610 tested, under 10 active; shares compounds with LAP4-GFP MLPCN; S. cerevisiae s288c, 520 nm autofluorescence, flow cytometry, 3 h; stronger effect = higher value; zero means same as solvent-only cells;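 active means fluorescence span over the dose series, or activity score, above about 33, limit read from the data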
* = called active by the depositor; . = no result shown.

SMILES | CIT2 TOR yeast | AGP1-GFP MLPCN | RPL19A TOR yeast | MEP2 TOR yeast | LAP4-GFP MLPCN | LAP4 cherry2 | MEP2-GFP pick2 | RPL19A GFP CP2 | CIT2 GFP CP2 | AGP1 GFP CP2 | s288c autofluor
O=C(CCNC(=O)N1CCn2c1nc1ccccc12)NCc1ccc(F)cc1 | 100 | 17 | 60 | 119 | 85 | 101 | 105 | 100 | 101 | 97 | .
C#CCOCCOCCOCCNc1nc(N2CCN(C(=O)CCCCCCCCCCNC(=O)Cn3cc(CCCCCN)nn3)CC2)nc(N2CCN(C(=O)CCCCCCCCCCNC(=O)Cn3cc(CCCCCN)nn3)CC2)n1 | 73 | 78 | 85 | 86 | 152* | 114 | 131 | 95 | 106 | 106 | .
C=CCOc1ccc(/C=C/C(=O)OCC(=O)N2CCC(c3ccccc3)=N2)cc1 | 171* | 122 | 116 | 174 | 170* | 98 | 102 | 98 | 98 | 98 | .
Cc1cc(N2CCN(S(=O)(=O)c3ccc(Br)cc3)CC2)n2ncnc2n1 | 84 | 28 | 50 | 142 | 85 | 103 | 108 | 98 | 103 | 96 | .
Cc1cc(/C=C2\SC(N)=NC2=O)c(C)n1-c1ccc(F)cc1 | 96 | 99 | 94 | 106 | 112 | . | . | . | . | . | .
CCOC(=O)C1CCN(C(=O)c2cc3c(=O)n4ccccc4nc3s2)CC1 | 85 | 87 | 98 | 90 | 84 | . | . | . | . | . | .
C/C(=N\OCC(=O)OC(C)C(=O)Nc1ccc(C(N)=O)cc1)c1ccc2c(c1)OCO2 (stereo not drawn) | 115 | 102 | 99 | 104 | 96 | . | . | . | . | . | .
CC(=O)n1cc(C(C[N+](=O)[O-])SCCN)c2ccccc21 (stereo not drawn) | 76 | 78 | 93 | 87 | 226* | 183* | 164* | 98 | 127 | 104 | 1.5
C[C@@]12C(=O)Nc3ccc(Cl)cc3C(=O)N1[C@H]1c3ccccc3OC[C@@H]1[C@@H]2c1ccccc1 | 86 | 90 | 104 | 94 | 157* | 132 | 121 | 96 | 92 | 98 | .
O=S(=O)(/N=C(/Sc1ccccc1)c1ccccc1)c1ccccc1 | 62 | 83 | 94 | 90 | 190* | . | . | . | . | . | 0.1
C=CCn1c(=O)c(C#N)cc2c(=O)n3ccccc3nc21 | 92 | 82 | 99 | 103 | 90 | . | . | . | . | . | .
CCCCC1OC23CCCCC2C(C#N)(C(=N)O3)C1(C#N)C#N (stereo not drawn) | 93 | 70 | 64 | 189* | 97 | . | . | . | . | . | 0.31
CSc1sc(C(=O)NCC2CC2)cc1S(=O)(=O)C(C)C | 83 | 94 | 91 | 92 | 98 | . | . | . | . | . | .
COc1ccc(NC(=O)Nc2cccc3c2O[C@H](CN(C)C(=O)Nc2ccc(OC)cc2)[C@@H](C)CN([C@H](C)CO)C3=O)cc1 | 84 | 90 | 94 | 92 | 90 | . | . | . | . | . | .
COc1cc(C(=O)NCc2nnc(SCC(=O)Nc3cc(C)on3)o2)cc(OC)c1OC | 94 | 94 | 95 | 92 | 90 | . | . | . | . | . | .
CCCOc1ccc(C(=O)NNC(=S)NC(=O)c2ccco2)cc1 | 111 | 113 | 112 | 110 | 154* | . | . | . | . | . | 1.1
COc1ccc(CN(C)C(=O)C2CCN(C(=O)Nc3ccccc3)CC2)cc1 | 94 | 108 | 97 | 100 | 101 | . | . | . | . | . | .
CC(C)CCN1C(=O)c2ccc(C(=O)NCc3ccccn3)cc2C1=O | 127 | 114 | 71 | 173 | 164* | 111 | 128 | 100 | 115 | 103 | .
CCN1/C(=C/c2ccc3cc(C)ccc3[n+]2CC)Sc2ccc3sccc3c21 | 366* | 124 | 90 | 588* | 300* | . | . | . | . | . | 8.8
C=CC[C@H](CC(=O)OC(C)(C)C)C(=O)OC[C@H]1CCCN1C(=O)[C@H](CC=C)CC(=O)NCCO | 99 | 99 | 97 | 94 | 85 | . | . | . | . | . | .
CC[C@@H]1C/C=C\Cc2ccccc2[C@H](C(=O)C[C@@H](O)CC(C)=O)OC1=O | 86 | 88 | 94 | 90 | 93 | . | . | . | . | . | .
CS(=O)(=O)c1nc(-c2cccs2)cc(C(F)(F)F)n1 | 84 | 124 | 88 | 162 | 186* | . | . | . | . | . | 0.61
CCc1ccc(NC(=O)c2[nH]c(C)c(C(C)=O)c2C)cc1 | 98 | 97 | 102 | 100 | 103 | . | . | . | . | . | .
COc1cc(C(C#N)N2CCC(c3ccccc3)=N2)ccc1O (stereo not drawn) | 111 | 107 | 102 | 101 | 93 | . | . | . | . | . | .
CCN(CC(=O)Nc1ccc(Cl)c(C(F)(F)F)c1)CC(=O)NC1CCS(=O)(=O)C1 (stereo not drawn) | 99 | 79 | 60 | 148 | 95 | 99 | 103 | 103 | 98 | 98 | .
Cc1c(Cc2ccccc2)c(NCCN(C)C)n2c(nc3ccccc32)c1C#N | 77 | 101 | 109 | 126 | 198* | . | . | . | . | . | 2
O=C(Nc1nc(-c2ccc(S(=O)(=O)N3CCCC3)cc2)cs1)c1cccs1 | 89 | 96 | 96 | 94 | 99 | . | . | . | . | . | .
C=CCOc1ccccc1C(=O)/C=C1/C(=O)Nc2ccccc21 | 84 | 91 | 101 | 91 | 132 | . | . | . | . | . | -0.4
